Records with an inconclusive call do not appear. The source made the active and inactive calls. Calls follow the shape of the dose curve; as a rule, active = well fitted curve in the direction sought with a large enough effect; inconclusive = small, poorly fitted or top-dose-only effect, or another doubt; inactive = no such curve, though single readings can be large; an effect the other way counts as inactive or inconclusive. *1 amine or outer side, *2 acyl side, *3 side chain or, on linkers, in order; H or OH if unused. Where a SMILES comes first, the peptide text is derived from it. [ ]: non-standard residue; d: D form. X4 = CC(C)=CCc1cc(C(O)C(N[*:1])C(=O)[*:2])ccc1O
Legend:
[1] = Primary qHTS for inhibitors of nuclear receptor binding SET domain protein 2 (NSD2) in an isogenic RCH-ACV NSD2 p.E1099K mutant (9B) (AID 1645876); also: nearly all actives have a fitted effect of over 70% in size
[2] = Primary qHTS for inhibitors of nuclear receptor binding SET domain protein 2 (NSD2) in an RCH-ACV wild type WT cells (2C) (AID 1645877); also: nearly all actives have a fitted effect of over 70% in size
[3] = biological target: Glutathione peroxidase 1 (Homo sapiens) (UniProt P07203); assay: Primary qHTS Assay for Inhibitors of Recombinant Selenoprotein Glutathione Peroxidase 1 (GPX1) (AID 1845191); also: nearly all actives have a fitted effect of over 65% in size
Glutathione peroxidase 1 (Homo sapiens), sequence (P07203 whole entry, looked up): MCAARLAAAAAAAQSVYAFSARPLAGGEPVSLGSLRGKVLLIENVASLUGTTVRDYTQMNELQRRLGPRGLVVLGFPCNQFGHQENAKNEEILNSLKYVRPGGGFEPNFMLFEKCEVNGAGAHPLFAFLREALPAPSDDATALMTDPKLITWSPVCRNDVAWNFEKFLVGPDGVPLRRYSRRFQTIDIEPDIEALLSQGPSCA
Summary of the method: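 GPX1 10 nM, GR 100 nM, GSH 1 mM, NADPH 0.5 mM, CHP 0.5 mM (final). 30-min cpd preincubation, RT. Ex340/Em450 read t=0, t=15 min.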
% is scaled to controls: 0 for no effect and ±100 for the full control effect.

C=CC(C)(O)C(O)CC1C(C)(O)C(O)C(O)C2C(C)(C)CCCC21C (configuration not stated)
inactive: Potency [1] | Potency [2] | Potency [3]

COc1ccc(/C=C/C(=O)O[C@@H]2[C@@H](O)[C@@H](O)[C@H](O[C@@H]3C=C(CO)[C@H]4[C@H](O[C@@H]5O[C@H](CO)[C@@H](O)[C@H](O)[C@H]5O)OC=C[C@H]43)O[C@H]2C)cc1O
inactive: Potency [1] | Potency [2] | Potency [3]

COc1cc(/C=C/CO)cc(OC)c1O[C@@H]1O[C@H](CO[C@@H]2O[C@H](CO)[C@@H](O)[C@H](O)[C@H]2O)[C@@H](O)[C@H](O)[C@H]1O
inactive: Potency [1] | Potency [2] | Potency [3]

CC1(C)CC[C@]2(C(=O)O[C@@H]3O[C@H](CO)[C@@H](O)[C@H](O)[C@H]3O)CC[C@]3(C)C(=CCC4[C@@]5(C)C[C@@H](O)[C@H](O)C(C)(C)C5[C@H](O)C[C@]43C)[C@@H]2[C@@H]1O (some centres not stated)
inactive: Potency [1] | Potency [2] | Potency [3]

CC(C)=CCC[C@](C)(O[C@@H]1O[C@H](CO)[C@@H](O)[C@H](O)[C@H]1O)[C@H]1CC[C@]2(C)[C@@H]1[C@H](O)CC1[C@@]3(C)CC[C@H](O)C(C)(C)C3[C@@H](O[C@@H]3O[C@H](CO)[C@@H](O)[C@H](O)[C@H]3O[C@@H]3OC[C@@H](O)[C@H](O)[C@H]3O)C[C@]12C (some centres not stated)
inactive: activity change, negative = viability loss [1] -22.1% [at 9.23 µM] | activity change, negative = cell killing [2] -29.2% [at 9.23 µM] | Potency [3]

C[C@@H]1O[C@@H](O[C@H]2[C@H](O)[C@@H](O)[C@H](OC3CCC4(C)C5CCC(C)(C(CO)OC6OC(CO)C(O)C(O)C6O)CC5=CCC4C3(C)C)O[C@@H]2CO)[C@H](O)[C@H](O)[C@H]1O (some centres not stated)
inactive: Potency [1] | Potency [2] | Potency [3]

CC(=O)N1CCc2ccc(O)c(OC3OC(COC4OCC(O)(CO)C4O)C(O)C(O)C3O)c2C1Cc1ccc(O)cc1 (configuration not stated)
inactive: Potency [1] | Potency [2] | Potency [3]

C/C1=C\CC[C@H](C)CCO[C@@H]2O[C@H](CO[C@@H]3OC[C@](O)(COC1=O)[C@H]3O)[C@@H](O)[C@H](O)[C@H]2O
inactive: Potency [1] | Potency [2] | Potency [3]

CC(O)/C=C/C1OC(=O)CC1Nc1ccc(C(=O)O)cc1 (configuration not stated)
inactive: Potency [1] | Potency [2] | Potency [3]

CC(C)=CCC/C(C)=C/CCC1(C)Oc2c(c(O)cc3c2CN(C(CCC(=O)O)C(=O)O)C3=O)CC1O (configuration not stated)
inactive: Potency [1] | Potency [2] | Potency [3]

O=C(/C=C/c1ccc(O)cc1)N[C@@H](Cc1ccc(O)cc1)C(=O)O
inactive: Potency [1] | Potency [2] | Potency [3]

O=C(O)/C=C/c1ccc(O)c(O[C@@H]2O[C@H](CO)[C@@H](O)[C@H](O)[C@H]2O)c1
inactive: Potency [1] | Potency [2] | Potency [3]

CCC(O)(C(=O)OCc1ccccc1NC(=O)CCC(=O)O)C(C)O (configuration not stated)
inactive: Potency [1] | Potency [2] | Potency [3]

Cc1cc(Cl)ccc1COc1ccnn1-c1cc(C(=O)O)ccn1
inactive: Potency [1] | Potency [2] | Potency [3]

C[C@H](CCC(=O)O)[C@H]1CC[C@H]2[C@@H]3C[C@H](O)[C@@H]4C[C@H](O)CC[C@]4(C)[C@H]3CC[C@]12C
inactive: Potency [1] | Potency [2] | Potency [3]

CC1CCC2C(C)(C)[C@@H](O)CC[C@]2(C)C12Cc1c(O)cc3c(c1O2)CN(C(CCC(=O)O)C(=O)O)C3=O (some centres not stated)
inactive: Potency [1] | Potency [2] | Potency [3]

CC(C)(O)/C=C/C1=CC(=O)[C@@](C)(O)C[C@H]1O
inactive: Potency [1] | Potency [2] | Potency [3]

NC(=O)[C@H](O[C@@H]1O[C@H](CO)[C@@H](O)[C@H](O)[C@H]1O)c1ccccc1
inactive: Potency [1] | Potency [2] | Potency [3]

COC(=O)C(C)C1CCC2(C)C(=O)C=CC(C)(O)C2C1O (configuration not stated)
inactive: Potency [1] | Potency [2] | Potency [3]

C[C@@H]1CC[C@]2(C(=O)OC3OC(CO)C(O)C(O)C3O)CC[C@]3(C)C(=CCC4[C@@]5(C)CC[C@H](O)[C@](C)(C(=O)O)C5CC[C@]43C)C2[C@]1(C)O (some centres not stated)
inactive: Potency [1] | Potency [2] | Potency [3]

COC(=O)C1=CO[C@@H](O[C@@H]2O[C@H](CO)[C@@H](O)[C@H](O)[C@H]2O)[C@@H]2[C@@](C)(O)[C@@H](OC(=O)/C=C/c3ccc(O)cc3)C[C@]12O
inactive: Potency [1] | Potency [2] | Potency [3]

CC(C)(O)CC(CO)NC(=O)CC(O)CC(=O)Cc1ccccc1 (configuration not stated)
inactive: Potency [1] | Potency [2] | Potency [3]

CC(C)=CCc1cc(C(O)C2NC(=O)CNC(=O)C(Cc3c[nH]c4ccccc34)NC(=O)C3CCCN3C(=O)CNC(=O)C(C(C)C)NC(=O)CNC2=O)ccc1O (configuration not stated) (cyclo(G[X4]GVGPW); configuration not given here)
inactive: activity change, negative = viability loss [1] -11.5% [at 9.23 µM] | activity change, negative = cell killing [2] -18.5% [at 9.23 µM] | Potency [3]

CC1(C)CC[C@]2(C(=O)O[C@@H]3O[C@H](CO[C@@H]4O[C@H](CO)[C@@H](O)[C@H](O)[C@H]4O[C@@H]4O[C@H](CO)[C@@H](O)[C@H](O)[C@H]4O)[C@@H](O)[C@H](O[C@@H]4O[C@H](CO)[C@@H](O)[C@H](O)[C@H]4O)[C@H]3O)CC[C@]3(C)C(=CCC4[C@@]5(C)CC[C@@H](O)[C@@](C)(C(=O)O[C@@H]6O[C@H](CO)[C@@H](O)[C@H](O)[C@H]6O)C5CC[C@]43C)[C@@H]2C1 (some centres not stated)
inactive: outcome [1] inactive [at 9.23 µM] | outcome [2] inactive [at 9.23 µM] | activity, negative = inhibition [3] -10.6% [at 9.52 µM]

Reference: PubChem BioAssay (NCATS)
